Test [1] is described as follows: resazurin metabolic signal in HepG2 cells – cell-based, resazurin fluorescence, 24 h, PK04 Diversity Set, profiling panel (AID 1172). Further: test concentration not given here. To be noted: HepG2 viability, higher = more signal.
The nature of test [2]: budding yeast growth changes without added modifier – OD600, strain BY4716, 24 h, basal condition, primary screen (AID 1173). To be noted: S. cerevisiae BY4716 growth, OD600, 24 h; higher = more signal, called active from +8 up or from −8 down.
Test [3] can be described thus: viability profiling in MM1S myeloma cells – cell-based, resazurin fluorescence, basal, 24 h, PK04 Diversity Set, profiling panel (AID 1174).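 Further: MM1S multiple myeloma cell line; test concentration not given here.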 Conditions: higher = more signal, called active from +8 up or from −8 down. On the technique in general: The colour change of resazurin is a common sign of viable cells or microbes.
In test [4] the target is Dihydroorotate dehydrogenase (quinone), mitochondrial (Plasmodium falciparum (isolate 3D7)) (UniProt Q08210). The test is described as follows: inhibition of P. falciparum DHODH – biochemical, C-terminal His tag, absorbance 600 nm, primary screen (AID 1175).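 Further: recombinant parasite enzyme with a five histidine tag at its C terminus; test concentration not given here.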 Conditions: PfDHODH enzyme, DCIP absorbance 600 nm; higher = more signal, called active from +8 up or from −8 down.
The nature of test [5]: inhibition of PAO1 biofilm formation – strain PAO1, LB-PBS medium, absorbance 600 nm, primary screen (AID 1176). Further: test concentration not given here. Conditions: P. aeruginosa PAO1 growth/biofilm, A600, 12 h; higher = more signal.
Test [6] is described as follows: growth modulation of vineyard yeast isolate – strain RM11-1a, OD600, basal, 24 h, primary screen (AID 1177).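 Further: cultures grown under basal conditions with no added stressor; test concentration not given here.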 To be noted: S. cerevisiae RM11-1a growth, OD600, 24 h; higher = more signal, called active from +8 up or from −8 down.
Test [7] in a line: growth of efflux-deficient E. coli DRC39 – strain DRC39, OD650, 24 h, E. coli filamentation inducers, primary screen (AID 1178).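 Further: growth measured as culture turbidity by optical density at 650 nm; test concentration not given here.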 Conditions: E. coli DRC39 acrAB, higher = more signal, called active from +8 up or from −8 down.
Test [8] can be described thus: growth of efflux-deficient E. coli DRC39 – strain DRC39, OD650, 48 h, E. coli filamentation inducers, primary screen (AID 1179).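 Further: screen aims at cell division blockers that make cells filament.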 To be noted: E. coli DRC39 delta-acrAB growth, higher = more signal, called active from +8 up or from −8 down.
Test [9] is described as follows: viability profiling in RPMI8226 myeloma cells – cell-based, resazurin fluorescence, basal, 24 h, PK04 Diversity Set, profiling panel (AID 1180).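 Further: RPMI8826 multiple myeloma cell line at 5000 cells per well; test concentration not given here.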 Conditions: higher = more signal.
The target in test [10] is E3 ubiquitin-protein ligase XIAP (Homo sapiens) (UniProt P98170). The test is described as follows: small molecules binding XIAP protein – biophysical, small-molecule microarray, fluorescence 635 nm, primary screen (AID 1181).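 Further: score merges 667 nm emission and signal to noise over triplicate slides.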 To be noted: higher = more signal.

The source made the active and inactive calls. Unless noted, how the calls were made is not given here.

E3 ubiquitin-protein ligase XIAP (Homo sapiens), sequence (P98170 whole entry, looked up): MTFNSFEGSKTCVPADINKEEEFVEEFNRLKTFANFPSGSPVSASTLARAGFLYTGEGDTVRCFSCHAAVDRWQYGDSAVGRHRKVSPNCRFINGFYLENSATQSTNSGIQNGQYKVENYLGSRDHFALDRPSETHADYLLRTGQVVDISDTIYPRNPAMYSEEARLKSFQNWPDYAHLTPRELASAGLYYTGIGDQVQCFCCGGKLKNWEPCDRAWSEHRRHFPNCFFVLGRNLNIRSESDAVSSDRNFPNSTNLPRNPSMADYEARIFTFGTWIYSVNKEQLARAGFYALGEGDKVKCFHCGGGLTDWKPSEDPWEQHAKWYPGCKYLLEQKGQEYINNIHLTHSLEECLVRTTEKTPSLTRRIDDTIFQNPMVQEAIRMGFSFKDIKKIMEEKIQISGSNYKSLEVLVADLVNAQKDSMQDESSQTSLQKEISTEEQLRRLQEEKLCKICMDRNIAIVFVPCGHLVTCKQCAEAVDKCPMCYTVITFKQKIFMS
Dihydroorotate dehydrogenase (quinone), mitochondrial (Plasmodium falciparum (isolate 3D7)), sequence (Q08210 whole entry, looked up): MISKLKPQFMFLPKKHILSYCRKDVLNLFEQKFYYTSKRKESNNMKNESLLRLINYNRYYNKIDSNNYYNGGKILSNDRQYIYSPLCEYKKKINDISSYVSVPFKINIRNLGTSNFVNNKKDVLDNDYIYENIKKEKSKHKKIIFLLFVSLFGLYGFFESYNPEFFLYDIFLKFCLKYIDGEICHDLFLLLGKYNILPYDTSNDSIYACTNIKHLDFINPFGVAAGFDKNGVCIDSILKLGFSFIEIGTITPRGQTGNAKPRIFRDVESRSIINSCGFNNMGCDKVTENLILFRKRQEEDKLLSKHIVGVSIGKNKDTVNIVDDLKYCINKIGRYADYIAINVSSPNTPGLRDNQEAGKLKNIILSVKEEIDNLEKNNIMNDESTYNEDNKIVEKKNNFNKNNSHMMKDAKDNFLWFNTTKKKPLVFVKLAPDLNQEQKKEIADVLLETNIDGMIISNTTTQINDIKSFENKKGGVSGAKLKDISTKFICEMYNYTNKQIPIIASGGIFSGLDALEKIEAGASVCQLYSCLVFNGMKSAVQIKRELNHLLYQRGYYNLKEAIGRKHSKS

For `CO[C@H]1COC(=O)CC=C[C@H](C)COC(=O)[C@@H](C)NC(=O)CC=C[C@@H]1C`, the z-score in test [1] was -0.251; in test [2], -0.695 (inactive); in test [3] it was 1.31 (inactive); in [5], -0.16 (inactive); in [6], -0.652 (inactive); in test [7], 0.33 (inactive). Moreover, the results for the z-score in test [8] and in test [9] were -1.21 (inactive) and 0.961, respectively. Besides, the composite z-score in [4] was -0.412 (inactive); in test [10] it was 0.0297.

Consider `O=C1CCCC=C1C(O)CCCCBr` (stereo not given), for which the z-score in [1] was -1.4; in test [2], -17.6 (active); in [3], -8.08 (active); in test [5] it was 1.43 (inactive); in [6], -2.66 (inactive); in [7], 0.48 (inactive). The figures for the z-score in test [8] and in test [9] were 0.557 (inactive) and -4.3, respectively. Further, the values for the composite z-score in test [4] and in [10] were -1.39 (inactive) and -0.193, respectively.

Take `CO[C@H]1COC(=O)CCC[C@@H](C)[C@H](OC)COC(=O)[C@@H](C)NC(=O)CC=C[C@@H]1C`: the z-score is 0.0039 in [1]; 0.315 (inactive) in [2]; 0.77 (inactive) in [3]; -1.46 (inactive) in test [5]; -1.07 (inactive) in test [6]; -1 (inactive) in test [7]. Moreover, the z-score is -0.345 (inactive) in [8] and 0.0228 in test [9]. In addition, the values for the composite z-score in test [4] and in test [10] were -2.33 (inactive) and -0.138, respectively.

Regarding `O=C1[C@H]2[C@H]3[C@H](O)[C@H](O)CC(=NOC[C@@H](O)COCc4ccco4)[C@H]3CC[C@H]2C(=O)N1c1ccc(F)cc1F`, the z-score in [1] was 0.474; in test [2], -1.89 (inactive); in [3] it was 0.988 (inactive); in test [5] it was 1.18 (inactive); in [6], -3.71 (inactive); in test [7] it was -0.311 (inactive). Also, the z-score in test [8] is -1.22 (inactive); in test [9] it was -0.374. The composite z-score in test [4] is -2.54 (inactive); in [10], -0.446.

In the case of `CC(=O)OC[C@H]1O[C@H](C#Cc2ccccc2)C=C[C@@H]1OC(C)=O`, the z-score is -0.153 in test [1]; -2.26 (inactive) in test [2]; -5.37 (inactive) in test [3]; -0.339 (inactive) in test [5]; -0.14 (inactive) in test [6]; 0.731 (inactive) in test [7]. Besides, the z-score in [8] is 0.414 (inactive); in test [9] it was -2.61. The results for the composite z-score in test [4] and in test [10] were -0.0765 (inactive) and -0.13, respectively.

On to `COCOc1ccc(Br)cc1C(=O)[C@@H]1O[C@H]1c1cccc(OC)c1`, for which the z-score in test [1] is -0.0514; in [2] it was -8.36 (active); in test [3], -1.86 (inactive); in [5], -0.257 (inactive); in test [6], 0.45 (inactive); in test [7] it was 0.534 (inactive). The z-score is 0.35 (inactive) in test [8] and -0.516 in [9]. The composite z-score in [4] was 0.0095 (inactive); in test [10], 0.184.

`CCO[C@H](c1cc(OC)cc([N+](=O)[O-])c1OC)[C@H](C)C=CCC(=O)OC`: the z-score is -0.0508 in [1]; -2.19 (inactive) in test [2]; -1.43 (inactive) in test [3]; 0.18 (inactive) in test [5]; 0.343 (inactive) in [6]; 0.884 (inactive) in [7]. Further, the figures for the z-score in test [8] and in test [9] were 0.38 (inactive) and -0.622, respectively. Also, the composite z-score was -0.278 (inactive) in [4] and 0.601 in test [10].

For `CCOC(=O)[C@H](CC(C)C)NC(=O)CCC1CC(OC(=O)NCc2cccc3ccccc23)CC2(CCCC(COC(=O)NCCC(C)C)O2)O1` (stereo not given in full), the z-score in test [1] was 0.232; in [2], -2.17 (inactive); in test [3], 0.771 (inactive); in [5] it was 0.131 (inactive); in [6], -3.91 (inactive); in test [7], -0.259 (inactive). The z-score in test [8] is -0.457 (inactive); in test [9] it was -0.286. Besides, the values for the composite z-score in test [4] and in test [10] were -2.64 (inactive) and 0.117, respectively.

As to `COC(=O)[C@H](C)NC(=O)CCC1CC(OC(=O)NCCc2ccc(F)cc2)CC2(CCCC(COC(=O)NCCC(C)C)O2)O1` (stereo not given in full), the z-score in [1] is -0.666; in [2], -1.27 (inactive); in [3], 0.711 (inactive); in [5], 0.675 (inactive); in [6], -1.15 (inactive); in test [7], 0.29 (inactive). The z-score in test [8] is -0.947 (inactive); in [9], 0.967. The composite z-score in test [4] is -2.05 (inactive); in test [10] it was -0.102.

Consider `CCOC(=O)[C@H](CC(C)C)NC(=O)CCC1CC(OC(=O)NCc2ccc3c(c2)OCO3)CC2(CCCC(COC(=O)NCC3CCCCC3)O2)O1` (stereo not given in full), for which the z-score in test [1] is 0.471; in test [2] it was 0.105 (inactive); in test [3] it was 1.4 (inactive); in [5] it was -0.0326 (inactive); in test [6], 0.494 (inactive); in [7], 0.536 (inactive). Further, the z-score in [8] is 0.0926 (inactive); in test [9] it was 1.32. Further, the results for the composite z-score in test [4] and in test [10] were -0.19 (inactive) and -0.0053, respectively.
